# AmpC detergent: qHTS Inhibitors of AmpC Beta-Lactamase (assay with detergent); hit rate 0.041% among 370,000; AID 485294, 2010; AmpC hydrolysis of nitrocefin, absorbance 480 nm, 0.01% Triton; Potency, µM (doses to about 114 µM), for the others: top-dose activity change, negative = inhibition, most hits filed as inhibitors; P00811;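 note: 0% = no-compound wells and -100% = no-enzyme wells; nearly all actives have a fitted effect of over 25% in size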
# Target sequence (P00811 whole entry, looked up): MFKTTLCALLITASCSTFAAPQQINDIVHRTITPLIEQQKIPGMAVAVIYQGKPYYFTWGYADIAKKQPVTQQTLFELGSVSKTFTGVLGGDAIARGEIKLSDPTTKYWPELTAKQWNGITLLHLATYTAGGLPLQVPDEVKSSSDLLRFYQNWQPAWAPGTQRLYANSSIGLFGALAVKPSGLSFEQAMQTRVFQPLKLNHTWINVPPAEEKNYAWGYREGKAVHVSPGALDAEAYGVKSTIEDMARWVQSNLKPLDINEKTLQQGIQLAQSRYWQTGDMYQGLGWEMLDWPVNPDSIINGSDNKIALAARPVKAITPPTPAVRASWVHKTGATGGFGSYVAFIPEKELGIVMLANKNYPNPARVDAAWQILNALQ
#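 20 mM phosphate pH 7.0 + 0.01% (detergent screen) or 0.0001% Triton X-100; 5.3 nM AmpC reagent; cpd preinc 15 min RT; nitrocefin (800 uM stock) to start; A480 q20 s × 4 min; Activity was normalised to no-enzyme and no-compound control wells.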
# AmpC no deterg: qHTS Inhibitors of AmpC Beta-Lactamase (assay without detergent); AID 485341, 2010; Potency, µM (top dose mostly 57.1 µM), for the others: at the top dose activity change, negative = inhibition, most hits filed as inhibitors; AmpC nitrocefin hydrolysis, absorbance 480 nm, 0.0001% Triton; hit rate 0.52% among 330,000;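 note: plate controls were no compound for no effect and no enzyme for full effect; nearly all actives have a fitted effect of over 20% in size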
#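 20 mM phosphate pH 7.0 + 0.01% (detergent screen) or 0.0001% Triton X-100; 5.3 nM AmpC reagent; cpd preinc 15 min RT; nitrocefin (800 uM stock) to start; A480 q20 s × 4 min; Activity was normalised to no-enzyme and no-compound control wells.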
# NS1 inh: qHTS Assay for Inhibitors of Influenza NS1 Protein Function | Potency, µM (titrated, usually from 46.1 µM), inactives show at the top dose activity, positive = more growth | hit rate 0.4% among 270,000; calls by dose curve; note: actives are rising curves; nearly all actives have a fitted effect of over 50% in size
#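 Growth recovery, yeast-based: influenza A NS1 expressed in S. cerevisiae causes slow growth, and suppressors are detected by OD600. The parent strain without NS1 is used as positive control.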
# AMA1 RON2 block: qHTS for Inhibitors of AMA1-RON; Towards Development of Antimalarial Drug Lead: Primary Screen; Plasmodium falciparum AMA1 (3D7) - RON2 peptide interaction; AID 720542, 2013; hit rate 0.2% among 360,000; Potency, µM (highest dose often 58.2 µM), for the others: at the top dose activity change, negative = inhibition, most hits filed as inhibitors; AlphaScreen AMA1-biotinylated RON2 peptide binding;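 note: 0% = vehicle wells and -100% = peptide control; nearly all actives have a fitted effect of over 45% in size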
#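 AMA1 (3D7) with his tag at 25 nM final met compounds first, then biotinylated RON2 peptide at 25 nM; detection used donor plus acceptor beads, 10 µg/mL apiece, read by AlphaScreen after 30 min at room temperature.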
# * = called active by the depositor; ? = inconclusive; · = no result given; [ ] = dose if it differs, or a comment. Hits are enriched below; roughly 0.86% of the tested compounds scored in any of these assays. Unless noted, calls come from the whole dose curve; as a rule, active = well fitted curve in the direction sought with a large enough effect; inconclusive = small, poorly fitted or top-dose-only effect, or another doubt; inactive = no such curve, though single readings can be large; an effect the other way counts as inactive or inconclusive. Potency is the fitted concentration of half-maximal effect.
SMILES,AmpC detergent,AmpC no deterg,NS1 inh,AMA1 RON2 block
C/C(=N\NC(=O)C1CCCN(S(=O)(=O)c2ccccc2)C1)c1ccccn1 (stereo not given),1%,3.2µM*,0%,-11%
O=C(CCN1C(=O)/C(=C/c2cccs2)SC1=S)Nc1ccc(C(=O)O)c(O)c1,-4%,1.3µM*,22%,?
Cc1ccccc1CN1CCN(C(=O)c2cccc3ccccc23)CC1,-14%,48%,-31%,25µM*
C/C=C/c1ccc(O)c(OC)c1,-4%,-26%,·,-13%
O=C(CCN1C(=O)/C(=C/c2cccs2)SC1=S)Nc1ccc(O)cc1,-15%,?,15%,-10%
O=C(NCC1CCCO1)c1cc2cc(Cl)ccc2[nH]1 (stereo not given),-3%,-17%,3%,-1%
C=CCN(c1ccccc1)S(=O)(=O)c1cccc(C(=O)Nc2ccncc2)c1,-11%,-27%,·,-1%
O=C(Cc1ccc(Cl)cc1)NCC(c1cccs1)S(=O)(=O)c1ccccc1 (stereo not given),-5%,·,·,·
Cc1cccc(-c2nc(CS(=O)CC(=O)NCCc3ccc(Cl)cc3)c(C)o2)c1 (stereo not given),?,139%,3%,5%
CCc1ccc(NC(=O)CSc2nc3nc(C)cc(C)n3n2)cc1,1%,106%,-12%,0%
CCn1c(=S)sc2c(=O)n(CC(=O)Nc3ccc(OC)c(Cl)c3)c(C)nc21,-8%,6.3µM*,1%,5%
O=C(Nc1cc(Sc2ccccn2)cc([N+](=O)[O-])c1)c1ccc(Cl)cc1,-2%,32µM*,4%,-21%
COc1ccc(-c2nnnn2C(C)C)cc1,-2%,7%,-3%,15%
CCOc1ccc(C(=O)/C=C/c2ccc(OC)c(OC)c2)cc1,-4%,66%,-6%,-27%
N#CCC(=O)N/N=C\c1cccc(OC/C=C/c2ccccc2)c1,1%,13µM*,27%,0%
COc1ccc(NS(=O)(=O)c2ccc(-n3cccn3)cc2)cc1OC,-7%,·,·,·
C/C(=N\Nc1ccc(Cl)c(Cl)c1)c1ccc(-n2ccnc2)cc1,0%,14µM*,-40%,-16%
Cc1ccc(Nc2ncnc3nc[nH]c23)cc1Cl,-15%,6%,-60%,5%
Cc1cccc(/C=C/C(=O)c2cc(Br)ccc(=O)c2O)c1,-8%,32µM*,-119%,?
COc1ccc(/C=C2/C(=O)N(c3nc4ccccc4s3)N=C2CSc2ccc(Cl)cc2)cc1,-12%,16µM*,11%,77%[11.6 µM]
Cc1ccc(C2C(C(=O)c3cccs3)=C(O)C(=O)N2c2nnc(C)s2)cc1 (stereo not given),2%,-23%,·,1%
CCCCC[C@@H](C)N1C[C@H](COCc2ccccc2)Oc2cc(N3CCC[C@@H]3COC)ccc2S1(=O)=O,·,·,·,-10%
COc1cc(CN2CCN(CC#Cc3ccccc3)CC2CCO)cc(OC)c1 (stereo not given),-6%,149%,-11%,1%
C/C(CC(=O)Nc1ccc(Cl)c(C(F)(F)F)c1)=N\NC(=O)c1cc2ccccc2cc1O,-6%,10µM*,3%,80%
Cc1ccc(CNC(=O)C(C)n2ccc3cc(S(=O)(=O)N4CCCC4)ccc32)cc1 (stereo not given),-7%,·,·,·
SMILES,AmpC detergent,AmpC no deterg,NS1 inh,AMA1 RON2 block
CC(OC(=O)COc1ccc(Nc2ccccc2)cc1)C(=O)N(C)c1ccccc1 (stereo not given),4%,40µM*,·,?
O=c1c(O)cccc2cc(O)c(O)c(O)c12,?,10µM*,-41%,2.5µM*
Cn1cccc1C(=O)NC(=O)CSc1nc2ccccc2s1,-2%,16µM*,-6%,0%
COC(=O)C1CCN(C(=O)CSc2nnc(-c3ccccc3)o2)CC1,-18%,-12%,·,12%
CCOc1cc(C2C(C#N)=C(N)Oc3c2c(=O)oc2ccccc32)ccc1OC(=O)c1cccs1 (stereo not given),?,16µM*,-12%,-14%
CCn1c(=S)sc2c(=O)n(CC(=O)Nc3ccccc3)c(C)nc21,?,-26%,-1%,63%
Cc1ccc2c(CC(=O)N3CCN(c4cccc(Cl)c4)CC3)coc2c1C,17%,·,·,·
O=c1cc(N2CCN(c3ccccc3)CC2)[nH]c(=O)n1Cc1ccc(F)cc1,?,-16%,-7%,-2%
CC(=O)c1ccc(NC(=O)COC(=O)c2ccccc2Nc2ccccc2)cc1,0%,-22%,4%,26%
CN(C(=O)CSc1nc2ccc(NC(=O)c3ccc(F)cc3)cc2s1)c1ccccc1,-1%,·,·,·
O=C(COc1coc(CN2CCc3ccccc3C2)cc1=O)Nc1cccc([N+](=O)[O-])c1,-20%,-27%,·,-8%
c1ccc(Nc2ccc(Nc3ccccc3)cc2)cc1,0%,-20%,·,16µM*
CCCN1C(=O)c2cc(C(=O)NC3CCCCCC3)ccc2C1O (stereo not given),?,1.4µM*,-14%,-2%
CCC(Sc1nc(=O)cc(N)n1CCc1ccccc1)C(=O)Nc1cc(C)on1 (stereo not given),?,2.8µM*,?,0%
O=C1NC(=S)N(c2ccc(F)cc2)C(=O)/C1=C/c1ccco1,50µM*,18µM*,?,·
CCN(c1ccccc1)S(=O)(=O)c1cc(NC(=O)Nc2ccccc2C#N)ccc1Cl,?,8.9µM*,4%,-3%
CC1Cc2ccccc2N1Cc1cccc([N+](=O)[O-])c1 (stereo not given),-2%,-34%,?,10µM*
COc1ccccc1/C=N\Nc1ccccc1[N+](=O)[O-],-2%,-10%,-3%,?
Cc1ccc(NC(=O)/C(C#N)=C/c2cc(C)n(-c3ccc(N4CCOCC4)c([N+](=O)[O-])c3)c2C)c(C)c1,-7%,-9%,8%,0%
COc1ccc(C2/C=C\CN(Cc3ccc(N(C)C)cc3)CC(=O)N2Cc2ccc(F)cc2)cc1 (stereo not given),-1%,53%,-8%,16µM*
CC(=O)Nc1cc(=O)c2cccnc2[nH]1,·,·,·,14µM*
CC1Cc2ccccc2N1Cc1ccc([N+](=O)[O-])cc1 (stereo not given),-6%,-31%,4%,11µM*
O=c1cc(-c2ccc(Br)cc2)[nH][nH]1,2%,-47%,17%,26%
Clc1ccc(C2CC(c3ccccc3)Nc3ncnn32)cc1 (stereo not given),?,1.3µM*,-11%,2%
O=c1nc(Nc2ccccc2)oc2ccccc12,-1%,-8%,-4%,-15%
C=CCOC(=O)C1=C(C)NC(C)=C(C(=O)OCC=C)C1c1cn(-c2ccccc2)nc1-c1ccco1,?,16µM*,11%,0%
COc1ccc(-c2cn3c(n2)sc2cc(C(=O)Nc4ccc(C)c(C)c4)ccc23)cc1,14%,·,·,·
NNCCc1ccccc1,-7%,-13%,-21%,-8%
CCCCC(CCC(=O)O)(C(=O)OCC)c1csc(Nc2ccc(OCC)cc2)n1 (stereo not given),4%,-13%,12%,-1%

# Assay outcomes: PubChem BioAssay, National Center for Advancing Translational Sciences (NCATS)
